Assay outcomes: PubChem, National Center for Advancing Translational Sciences (NCATS)
This is a sample that favours compounds with a hit; in the whole collection about 17% have one here.
ClpP mod: qHTS Assay for Activators of ClpP; ATP-dependent Clp protease proteolytic subunit (Bacillus subtilis (strain 168)), P80244; Potency, µM (doses to about 57.5 µM), for the others: at the top dose activity change, negative = active; purified B. subtilis ClpP, FRET peptide cleavage, 20 min; 340,000 compounds, 1.9% hits; active = well fitted falling curve with a large enough effect; inconclusive = small, poorly fitted or top-dose-only effect; inactive = no such curve, though single readings can be large or run the other way; note: the source files actives as falling curves though it sought activators and does not explain the sign; nearly all actives have a fitted effect of over 65% in size
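FRET quenching reversal measured ClpP activation: 10 microg/mL B. subtilis ClpP at pH 8 with the FRET-FV decapeptide, read at 430 nm after 320 nm excitation. The 20-min minus 0-min signal was scaled between DMSO/no-enzyme wells and ADEP (5.8 microM final).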
TDP1 cell noCPT: qHTS for Inhibitors of human tyrosyl-DNA phosphodiesterase 1 (TDP1): qHTS in cells in absence of CPT; Potency, µM (doses to about 46.2 µM), for the others: top-dose activity change, negative = growth inhibition, most hits filed as inhibitors; 420,000 compounds, 15% hits; DT40 Tdp1-/- hTDP1 cells, no CPT, ATP luminescence, 48 h; note: % is set by controls: 0 for no effect and ±100 for the full control effect; nearly all actives have a fitted effect of over 55% in size
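Growth kinetics read by CellTiter-Glo luminescence after ≥48 hr at 37 °C. Cells: DT40 Tdp1-/- stably carrying human TDP1, 400 per well, compound exposure in the absence of CPT (DMSO vehicle).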
TDP1 block: inhibitors of human tyrosyl-DNA phosphodiesterase TDP1; recombinant TDP1, AlphaScreen DNA substrate cleavage; 350,000 compounds, 0.28% hits; Potency, µM (highest dose often 130 µM), for inactives: at the top dose activity change, negative = inhibition, actives largely listed as inhibitors; note: % is set by controls: 0 for no effect and ±100 for the full control effect; nearly all actives have a fitted effect of over 40% in size
Target sequence (Q9NUW8 whole entry, looked up): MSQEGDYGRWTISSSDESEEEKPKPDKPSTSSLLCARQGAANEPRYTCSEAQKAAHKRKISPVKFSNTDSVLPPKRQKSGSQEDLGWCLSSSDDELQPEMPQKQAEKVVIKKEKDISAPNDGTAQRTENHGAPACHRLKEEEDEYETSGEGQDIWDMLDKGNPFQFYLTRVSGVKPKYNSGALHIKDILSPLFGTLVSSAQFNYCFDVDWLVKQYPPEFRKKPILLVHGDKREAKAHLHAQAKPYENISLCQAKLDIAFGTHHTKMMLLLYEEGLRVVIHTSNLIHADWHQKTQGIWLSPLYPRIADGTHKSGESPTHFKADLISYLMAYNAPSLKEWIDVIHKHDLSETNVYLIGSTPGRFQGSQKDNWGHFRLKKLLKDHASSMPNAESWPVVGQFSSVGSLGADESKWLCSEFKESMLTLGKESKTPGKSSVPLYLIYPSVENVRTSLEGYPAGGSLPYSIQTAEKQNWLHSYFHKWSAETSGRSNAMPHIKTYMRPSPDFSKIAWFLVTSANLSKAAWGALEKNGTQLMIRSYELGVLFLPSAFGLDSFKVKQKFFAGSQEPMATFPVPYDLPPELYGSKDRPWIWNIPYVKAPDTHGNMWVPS
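Recombinant E. coli-expressed Tdp1 (1 nM) preincubated with compound 15 min at RT, then 5'-biotin/3'-phosphotyrosine-FITC DNA substrate (15 nM) added for 5 min. AlphaScreen beads (10 ug/ml) added, 10 min RT; tyrosine-FITC cleavage read as signal loss.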
DT40 TDP1 CPT: DT40-hTDP1 cell growth loss with CPT. chicken DT40 Tdp1-/-;hTDP1 cells + 20 nM CPT, ATP luminescence, 48 h. Potency, µM (titrated, usually from 46.2 µM), for inactives: top-dose activity change, negative = growth inhibition, most hits filed as inhibitors. 420,000 compounds, 12% hits. AID 686979; note: % is set by controls: 0 for no effect and ±100 for the full control effect; nearly all actives have a fitted effect of over 55% in size
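Chicken DT40 Tdp1-/- cells stably complemented with human TDP1 were seeded at 400 cells/well in medium containing 20 nM camptothecin, exposed to pin-transferred compounds, and grown at 37 °C for at least 48 hr. Viability was read as ATP luminescence.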
Numbers without * were called inactive; ! = not confirmed by another sample. Unless noted, calls come from the whole dose curve; as a rule, active = well fitted curve in the direction sought with a large enough effect; inconclusive = small, poorly fitted or top-dose-only effect, or another doubt; inactive = no such curve, though single readings can be large; an effect the other way counts as inactive or inconclusive. Potency is the fitted concentration of half-maximal effect.

How did COc1ccc(C2CC(c3c(O)cc(C)oc3=O)=NCCS2)c(OC)c1 (stereo not drawn) do in these assays?
ClpP mod: -0.4%; TDP1 cell noCPT: 0.0206µM*; TDP1 block: 9.6%; DT40 TDP1 CPT: 0.461µM*

How did COc1cc2c(cc1OC)C(c1cccs1)N(C(=O)c1cccc(S(=O)(=O)N(C)C)c1)CC2 (stereo not drawn) do in these assays?
TDP1 cell noCPT: inconclusive; TDP1 block: 3.6%; DT40 TDP1 CPT: 23.1µM*

How did O=C(COc1ccccc1)NCC(c1ccco1)N1CCCCC1 (stereo not drawn) do in these assays?
ClpP mod: -2.6%; TDP1 cell noCPT: inconclusive; DT40 TDP1 CPT: 2.5%

How did COc1cc(Cl)c(S(=O)(=O)N2CCCC2)cc1Cl do in these assays?
TDP1 cell noCPT: inconclusive; TDP1 block: -2.8%; DT40 TDP1 CPT: -24.3%

Results for COc1ccc(N(CC(C)C)S(=O)(=O)c2nnc(NC(=O)c3cccs3)s2)cc1 ?
ClpP mod: -4.1%; TDP1 cell noCPT: 20.6µM*; TDP1 block: -10.4%; DT40 TDP1 CPT: inconclusive

Results for CCNc1nc(NCC)nc(N/N=C/c2ccc(Br)cc2)n1 ?
TDP1 cell noCPT: inconclusive; TDP1 block: 1.6%; DT40 TDP1 CPT: -28.7%

What do the screens show for `CCOc1cc(N2CCOCC2)c(OCC)cc1NC(=O)C1CCCC1`?
ClpP mod: 1.7%; TDP1 cell noCPT: 29.1µM*; TDP1 block: 5.7%; DT40 TDP1 CPT: inconclusive

How did CCn1c(SCC(=O)Nc2nc3ccc(OC)cc3s2)nc2c1c(=O)n(C)c(=O)n2C do in these assays?
ClpP mod: -0.7%; TDP1 cell noCPT: inconclusive; TDP1 block: 3.0%; DT40 TDP1 CPT: 18.4µM*

How did Cc1cccc2c1N(C(=O)CN1C(=O)c3ccccc3C1=O)C(C)(C)c1ssc(=S)c1-2 do in these assays?
ClpP mod: -2.9%; TDP1 cell noCPT: -11.4%; TDP1 block: 4.2%; DT40 TDP1 CPT: -11.5%

Results for O=c1[nH]c2cc3c(cc2cc1CN(Cc1cccs1)Cc1nnnn1Cc1ccco1)OCCO3 ?
ClpP mod: inconclusive; TDP1 cell noCPT: 16.4µM*; TDP1 block: -2.1%; DT40 TDP1 CPT: 14.6µM*

What do the screens show for `COC(=O)/C(C#N)=C/c1ccc(N2CCOCC2)c([N+](=O)[O-])c1`?
TDP1 cell noCPT: -8.8%; TDP1 block: 5.1%; DT40 TDP1 CPT: -5.2%

How did CC[C@]12c3[nH]c4ccccc4c3CCN1C(=O)C(CC(=O)NCCCN(C)C)C[C@@H]2C(=O)N1CCN(C(=O)c2ccco2)CC1 (stereo partly drawn) do in these assays?
ClpP mod: 0.4%; TDP1 cell noCPT: -2.8%; TDP1 block: 0.8%; DT40 TDP1 CPT: -3.4%

How did COc1ccc(CCn2c(=N)c(C(=O)NCc3ccco3)cc3c(=O)n4ccccc4nc32)cc1OC do in these assays?
ClpP mod: 1.2%; TDP1 cell noCPT: 6.51µM*; DT40 TDP1 CPT: 7.31µM*

Results for COc1ccc(NC(=O)CC(c2ccc(F)cc2)c2ccc(OC)cc2)cc1 (stereo not drawn) ?
ClpP mod: -1.8%; TDP1 cell noCPT: 14.6µM*; TDP1 block: -2.7%; DT40 TDP1 CPT: inconclusive

What do the screens show for `O=C(NCc1ccc(F)cc1)C1CC(=O)N(C2CCCCC2)C1` (stereo not drawn)?
ClpP mod: 1.6%; TDP1 cell noCPT: 20.9%; TDP1 block: 4.4%; DT40 TDP1 CPT: 2.4%

What do the screens show for `COc1ccccc1CNC(=O)COC(=O)c1nccnc1N`?
ClpP mod: 3.7%; TDP1 cell noCPT: -3.2%; TDP1 block: 0.4%; DT40 TDP1 CPT: -5.1%

Results for Cc1ccc(C(=O)OCn2ncc(Cl)c(Cl)c2=O)cc1 ?
ClpP mod: -0.3%; TDP1 cell noCPT: 2.59µM*; TDP1 block: -3.9%; DT40 TDP1 CPT: 1.84µM*

Results for O=C(N/N=C/c1c(O)ccc2ccccc12)c1ccc(CO)nc1 ?
TDP1 cell noCPT: 4.61µM*; TDP1 block: 5.4%; DT40 TDP1 CPT: 4.61µM*

How did CCC1NC(=O)c2cccnc2-n2c1nc1ccc(OC)cc1c2=O (stereo not drawn) do in these assays?
ClpP mod: -6.0%; TDP1 cell noCPT: -16.3%; DT40 TDP1 CPT: 17.9%
